In PubChem BioAssay AID1259313 (Sanford-Burnham Center for Chemical Genomics, 2017):
Hit rate of the full screen: of about 340,000 compounds, about 8,500 (2.5%) were called active. The sample holds actives, similar compounds and a random draw of the others, so the mix is not that of the screen.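 How the source made its calls: active means melting temperature shift of at least 10% of the positive control shift, at one fixed dose; inactive means the rest.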

Each compound was assayed on Glutamate receptor ionotropic, NMDA 3A (GRIN3A) ligand-binding domain (assay: NR3A LBD thermal stabilization by compounds – biophysical, differential scanning fluorimetry, uHTS, primary screen (AID 1259313)). Details: at 25 µM, active compounds read high, 0% = protein alone, 100% = glycine-bound protein.
With `O=C(NCc1cccnc1)C(=O)Nc1nc(-c2ccccc2)cs1` the Tm shift relative to glycine control was -0.2% (inactive).
In the case of `O=C(COc1ncnc2c(Cl)cc(Cl)cc12)N1CCN(S(=O)(=O)c2ccccc2)CC1`, the Tm shift relative to glycine control is reported as -7.02% (inactive).
In the case of `CCCn1c(=N)n(CC(=O)c2ccc(Cl)c(Cl)c2)c2ccccc21`, the Tm shift relative to glycine control is reported as -6.05% (inactive).
`CC(C)NS(=O)(=O)c1ccc(NC(=O)c2cccnc2)cc1` was tested, and the Tm shift relative to glycine control was 0.24% (inactive).
`O=C(Cn1cnc2c(OCc3ccccc3)ncnc21)NCc1nc2ccccc2[nH]1` was tested, and the Tm shift relative to glycine control was -0.08% (inactive).
`Cc1ccc(-n2nc3ccc(NC(=O)/C=C/c4ccco4)cc3n2)cc1C` was tested, and the Tm shift relative to glycine control was 32.1% (active).
For `O=C(CC1(O)C(=O)N(CN2CCOCC2)c2ccccc21)c1ccccc1` (stereo not drawn), the Tm shift relative to glycine control was 27.8% (active).
For `CCCC1(C(=O)OCC)NC(c2ccc(N(C)C)cc2)C2C(=O)N(c3ccc4c(c3)OCCO4)C(=O)C21` (stereo not drawn), the Tm shift relative to glycine control was 17% (active).
With `CCN(CC)CC(=O)c1c[nH]c2ccc(OC)cc12` the Tm shift relative to glycine control was -2.92% (inactive).
With `CN1C(=O)C(CC(N)=O)N(NC(=O)c2ccc(Cl)cc2)C1=S` (stereo not drawn) the Tm shift relative to glycine control was -3.25% (inactive).
With `O=C(Nc1ccccc1F)c1cc(S(=O)(=O)N2CCCCC2)cs1` the Tm shift relative to glycine control was -1.16% (inactive).
In the case of `CC(=O)c1c(C)[nH]c(C(=O)OCC(=O)Nc2c(C)n(C)n(-c3ccccc3)c2=O)c1C`, the Tm shift relative to glycine control is reported as 0.41% (inactive).
With `COc1ccccc1N1CC(C(=O)Nc2nnc(SCC(=O)NCC3CCCO3)s2)CC1=O` (stereo not drawn) the Tm shift relative to glycine control was 0.09% (inactive).
For `NS(=O)(=O)c1ccc(NC(=S)NC(=O)c2cccc(Br)c2)cc1`, the Tm shift relative to glycine control was -9.81% (inactive).
In the case of `O=C1CC(c2c(F)cccc2Cl)C(n2cncn2)C(O)=C1C1NCCc2ccccc21` (stereo not drawn), the Tm shift relative to glycine control is reported as -0.39% (inactive).
With `COc1ccc(CCNC(=O)CSCc2ccc(Br)cc2)cc1OC` the Tm shift relative to glycine control was 0.53% (inactive).
`COc1cc(/C=N/O)cc(Br)c1OCc1cccc(Cl)c1` was tested, and the Tm shift relative to glycine control was 9.46% (inactive).
For `COc1ccc(C(=O)Nc2cccc(NC(=O)c3ccc(OC)cc3OC)n2)c(OC)c1`, the Tm shift relative to glycine control was 3.62% (inactive).
For `Cc1c(NC(=O)c2c([N+](=O)[O-])cnn2C)c(=O)n(-c2ccccc2)n1C`, the Tm shift relative to glycine control was -0.61% (inactive).
With `Cc1cc(=O)cc(C)[nH]1` the Tm shift relative to glycine control was 13% (active).
In the case of `Cc1[nH]n(C)c(=O)c1N=Nc1ccc(S(C)(=O)=O)cc1`, the Tm shift relative to glycine control is reported as 1.71% (inactive).
In the case of `Cc1[nH]nc(-c2ccc(OCc3cnn(-c4ccccc4)c3)cc2O)c1Oc1ccc(Cl)cc1`, the Tm shift relative to glycine control is reported as 22.7% (active).
With `Cc1ccc(NC(=O)CC2S/C(=N/N=C3\CCCc4ccccc43)NC2=O)cc1` (stereo not drawn) the Tm shift relative to glycine control was 25.5% (active).
`CC(=O)NC(Cc1c[nH]c2ccccc12)C(=O)NCCc1ccccc1` (stereo not drawn) was tested, and the Tm shift relative to glycine control was 1.08% (inactive).
`Cc1ccc(Nc2ccccc2N)cc1` was tested, and the Tm shift relative to glycine control was 0.92% (inactive).
For `O=C1NC(c2ccc(-c3ccccc3[N+](=O)[O-])o2)C(C(=O)c2ccc(Cl)cc2)C(O)(C(F)(F)F)N1` (stereo not drawn), the Tm shift relative to glycine control was -17.2% (inactive).
`COc1ccc(/C=C/CN2CCCC(C(=O)c3cc(F)ccc3F)C2)cc1` (stereo not drawn) was tested, and the Tm shift relative to glycine control was -1.5% (inactive).
In the case of `Cc1c(Cl)cccc1NC(=O)CC1SC(=NCC2CCCO2)NC1=O` (stereo not drawn), the Tm shift relative to glycine control is reported as -1.26% (inactive).
In the case of `CC(=O)Nc1ccc(S(=O)(=O)NC2(C(F)(F)F)C(=O)NC(C)=C2C#N)cc1` (stereo not drawn), the Tm shift relative to glycine control is reported as -1.26% (inactive).
`COC(=O)C1=C(C)N(C)C(=S)NC1c1ccccc1` (stereo not drawn) was tested, and the Tm shift relative to glycine control was 1.46% (inactive).
For `COc1ccc(CCNS(=O)(=O)c2cc3c(cc2C)NC(=O)CO3)cc1OC`, the Tm shift relative to glycine control was 2.97% (inactive).
`COC(=O)c1ccc(NC(=O)c2ccccc2NS(=O)(=O)c2ccccc2)cc1` was tested, and the Tm shift relative to glycine control was 2.17% (inactive).
With `Cc1ccc2[nH]cc(CCCN3C(=O)c4ccccc4C3=O)c2c1` the Tm shift relative to glycine control was -9.79% (inactive).
`Cn1cccc1C(=O)OCC(=O)c1ccc(Br)s1` was tested, and the Tm shift relative to glycine control was 14% (active).
For `Cc1ccc2c(c1)C(O)(CC(=O)c1cccnc1)C(=O)N2` (stereo not drawn), the Tm shift relative to glycine control was -0.39% (inactive).
For `CC(=O)Nc1ccc(S(=O)(=O)N2CCSCC2)cc1`, the Tm shift relative to glycine control was 0.09% (inactive).
`CNC(=O)c1[nH]cnc1C(=O)N[C@@H](CC(C)C)C(=O)OCc1ccccc1` was tested, and the Tm shift relative to glycine control was -3.33% (inactive).
In the case of `O=c1c2ccccc2ncn1/N=C/c1ccccc1`, the Tm shift relative to glycine control is reported as -2.01% (inactive).
In the case of `O=C(Nc1ccncc1)c1cc2ccccc2o1`, the Tm shift relative to glycine control is reported as -15% (inactive).
In the case of `O=C(CSc1nc(-c2ccccc2)cs1)Nc1cccc([N+](=O)[O-])c1`, the Tm shift relative to glycine control is reported as 34.4% (active).
With `NC(=O)C1CC(=O)N(c2ccc(OCC(=O)NCc3ccccc3)cc2)C1` (stereo not drawn) the Tm shift relative to glycine control was -0.09% (inactive).
In the case of `Cc1ccc2nc(C)c3c(c2c1)N(c1ccccc1)CC3`, the Tm shift relative to glycine control is reported as -1.71% (inactive).
For `Nc1nnn(CC(=O)N/N=C/c2ccccc2)n1`, the Tm shift relative to glycine control was -2.09% (inactive).
In the case of `O=C(CNC(=O)c1ccc(Br)o1)Nc1ccccc1`, the Tm shift relative to glycine control is reported as 2.09% (inactive).
With `Cc1ccc(C2=NN(C)c3nc4ccccc4n3C2)cc1` the Tm shift relative to glycine control was -0.88% (inactive).
`CC1Cc2ccccc2N1CC(=O)Nc1ccc2c(c1)OC(F)(F)O2` (stereo not drawn) was tested, and the Tm shift relative to glycine control was -9.28% (inactive).
For `CSc1cccc(NC(=S)N(Cc2ccccc2)Cc2ccccn2)c1`, the Tm shift relative to glycine control was -4.28% (inactive).
For `O=C(CNC(=O)[C@@H]1Cc2ccccc2CN1)NC1CCCCC1`, the Tm shift relative to glycine control was -12.5% (inactive).
For `COc1cccc(NC(=O)C(Sc2nc3ccccc3c(=O)n2CC(C)C)c2ccccc2)c1` (stereo not drawn), the Tm shift relative to glycine control was 5.55% (inactive).
For `COc1ccc(NC(=O)C2CCN(S(=O)(=O)c3ccc4[nH]c(=O)oc4c3)CC2)c(OC)c1`, the Tm shift relative to glycine control was -2.13% (inactive).
In the case of `CN1CCC(=NNC(=O)c2ccc(N(Cc3ccc(Cl)cc3)S(C)(=O)=O)cc2)CC1`, the Tm shift relative to glycine control is reported as -7.94% (inactive).
With `COc1cc(/C=C2\CCCc3c2nc2ccccc2c3C(=O)O)cc(Cl)c1O` the Tm shift relative to glycine control was -0.18% (inactive).
`COc1cccc(NC(=O)CN(C)C(=O)Cc2ccc(Cl)cc2Cl)c1` was tested, and the Tm shift relative to glycine control was -0.7% (inactive).
With `O=C(Nc1cccc(F)c1)c1cc(-c2ccco2)nc2ccccc12` the Tm shift relative to glycine control was 11.7% (active).
`O=C(NCc1cccs1)c1ccc(CS(=O)Cc2ccccc2Cl)o1` (stereo not drawn) was tested, and the Tm shift relative to glycine control was 0.47% (inactive).
With `O=C(Nc1ccc(C2CC2(Cl)Cl)cc1)c1cccc([N+](=O)[O-])c1` (stereo not drawn) the Tm shift relative to glycine control was -0.36% (inactive).
In the case of `NC(=O)c1oc2ccccc2c1NC(=O)CS(=O)(=O)c1ccccc1`, the Tm shift relative to glycine control is reported as -2.6% (inactive).
With `Cc1oc2c(F)c(F)c(F)c(F)c2c1S(=O)(=O)Nc1cccc(C(F)(F)F)c1` the Tm shift relative to glycine control was 29.7% (active).
`CCN1CC(CN(C)Cc2nc(-c3ccc(Cl)cc3)no2)CC1=O` (stereo not drawn) was tested, and the Tm shift relative to glycine control was -0.89% (inactive).
With `Cc1cccc(C(=O)N2CCN(S(=O)(=O)N3CCCCC3)CC2)c1` the Tm shift relative to glycine control was 11.1% (active).
With `Cc1ccc(NC(=S)N2CCN(c3ncccn3)CC2)cc1C` the Tm shift relative to glycine control was -1.38% (inactive).
For `CCCCNS(=O)(=O)c1ccc2nc(SCC(=O)Nc3cc(C)cc(C)c3)[nH]c2c1`, the Tm shift relative to glycine control was 23.7% (active).
`COc1ccc(C(CNC(=O)c2ccc(S(=O)(=O)Nc3ccccc3C)cc2)N2CCOCC2)cc1` (stereo not drawn) was tested, and the Tm shift relative to glycine control was 2.35% (inactive).
